Common to all, as to experiment: NCI-60 one-dose screen, 48 h (100 = growth as untreated, 0 = no growth, -100 = all killed)
Common to all, as to conditions: 10 µM unless noted

The test system of assay [1] is HCT-15 colon.
Assay [2] concerns HT29 colon.
For assay [3], the system named is SNB-75 CNS.
For assay [4], the system named is SNB-19 CNS.
Assay [5] concerns U251 CNS.
Assay [6] has as its system PC-3 prostate.
Assay [7] has as its system SK-MEL-5 melanoma.
Assay [8] deals with UACC-62 melanoma.
Assay [9] has as its system LOX IMVI melanoma.
Assay [10] relates to SK-MEL-28 melanoma.

About 83,000 compounds went through this panel and 20% of them were active in at least one assay; those are over-represented in the sample as a whole.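 Results are percent growth after 48 hours of single-concentration exposure. 100 means growth as in untreated cells, lower positive values show inhibition; negative values down to -100 show cell death.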 Unmarked numbers belong to inactive results. Calls of active or inactive are those of the source. Rule for the calls: active = growth percent below 10; inactive = the rest.

As to `CCc1ccc(CCC(=O)Nc2ncc(Cc3ccc(Cl)cc3)s2)o1`, the growth in [1] was 21.9%; in [2] it was 8.1% (active); in assay [3], -7.87% (active); in [4], 50.6%; in assay [5], 22.8%; in assay [6] it was 29.3%. Besides, the growth in assay [7] is 34.6%; in [8] it was 33.3%; in assay [9], 47.6%; in [10] it was 66.3%.
For the compound `Nc1nc(C(=O)N/N=C/c2ccc(N3CCOCC3)cc2)nn1-c1ccc(S(N)(=O)=O)cc1`, the growth was 108% in assay [1]; 106% in assay [2]; 83% in assay [3]; 102% in assay [4]; 98.3% in [5]; 101% in assay [6]. In addition, the growth in assay [7] is 102%; in assay [8], 102%; in assay [9], 97.4%; in assay [10], 117%.
With `COC(=O)c1ccc2c(c1)c1c(C)c3ccncc3c(C)c1n2C`, the growth in assay [1] is 18.6%; in assay [2] it was 12.4%; in assay [3], 22%; in [4] it was 29%; in [5], 20.9%; in assay [6], 31.8%. The growth in assay [7] was 14.5%; in assay [8], 3.04% (active); in assay [9], 4.81% (active); in assay [10], 35.4%.
For the compound `COc1ccc(C/C(C)=C(/c2ccc(OCCN3CCCCCC3)cc2)c2ccc(OC(=O)NCc3ccccc3)cc2)cc1`, the growth in assay [1] was 60.6%; in [2], 13.4%; in assay [3] it was 90.7%; in [4], 87.4%; in [5], 71.8%; in [6] it was 71.8%. Besides, the growth was 91.2% in [7], 88.8% in assay [8], 52.3% in assay [9] and 98.3% in assay [10].
For `N#Cc1c(Nc2ccc(F)cc2)n[nH]c1-c1cccs1`, the growth is 97.7% in assay [1]; 114% in assay [2]; 85.6% in assay [3]; 85.6% in assay [4]; 102% in [5]; 95.7% in assay [6]. For the same compound, the growth in assay [7] is 97.1%; in [8], 76.9%; in assay [9], 95.1%; in [10], 105%.
Regarding `COc1cc(Nc2ncccc2NC(=O)c2cn(Cc3cccc(Oc4ccccc4)c3)nn2)cc(OC)c1`, the growth was 68.7% in [1]; 88.8% in assay [2]; 79.9% in assay [3]; 79.6% in assay [4]; 80.2% in [5]; 66.5% in [6]. Further, the growth in [7] was 60%; in assay [8] it was 65.5%; in assay [9] it was 75.1%; in assay [10], 83.3%.
Consider `C#CCn1cnc2c(Nc3cccc(NC(=O)CCl)c3)ncnc21`, for which the growth in assay [1] was 23.4%; in assay [2], 26.9%; in assay [3], 33.2%; in assay [4] it was 58.7%; in assay [5], 19.1%; in assay [6], 28.6%. Further, the growth in [7] was 31.4%; in [8], 19.7%; in [9] it was 24%; in [10], 39.5%.
For the compound `C=C1C(=O)O[C@H]2[C@H]1CC/C(COC(=O)c1cc3cc(F)ccc3[nH]1)=C\CC[C@@]1(C)O[C@@H]21`, the growth in assay [1] is -59.8% (active); in [2], -53.6% (active); in [3] it was -35.3% (active); in assay [4], -10.2% (active); in assay [5], -86% (active); in assay [6], -75.2% (active). Moreover, the growth in assay [7] is -94.5% (active); in assay [8], -71.9% (active); in [9] it was -87.2% (active); in assay [10], -77.4% (active).
On to `CCCCCn1sc(=O)n(Cc2ccc(CNC(=O)OCc3ccc4c(Cl)cc(Cl)c(O)c4n3)cc2)c1=O`, for which the growth is 17.1% in assay [1]; 110% in assay [2]; 82.1% in assay [3]; 48.6% in assay [4]; 39.7% in [5]; 61.1% in assay [6]. Further, the growth in [7] is 48.7%; in [8], 40.4%; in assay [9], 51.8%; in assay [10], 56%.
As to `C[Se]C(=O)CC1=C2C=C(F)C=CC2/C(=C\c2ccc(S(C)=O)cc2)C1C` (stereo not given), the growth in assay [1] was 15%; in assay [2] it was 13.8%; in assay [3], -25.5% (active); in assay [4], -22.7% (active); in assay [5], -36.3% (active); in assay [6], 20.4%. Further, the growth is -87.7% (active) in assay [7], 30.9% in assay [8], -68.4% (active) in assay [9] and 4.39% (active) in assay [10].
As to `Cc1ccc(-c2cc(C(=O)N3N=C(c4ccc(N)cc4)CC3c3ccc(Cl)cc3)c3ccccc3n2)cc1` (stereo not given), the growth in assay [1] is 30.2%; in assay [2], -1.84% (active); in [3], -4.36% (active); in assay [4], 42.1%; in assay [5], 22.5%; in assay [6], 15.4%. For the same compound, the growth in assay [7] was 12.4%; in assay [8] it was 39.2%; in [9], 37.2%; in assay [10], 72.6%.
On to `N#CCC1=NC(c2cccs2)=Nc2ccccc2S1`, for which the growth was 109% in assay [1]; 89.5% in assay [2]; 94% in [3]; 87.9% in assay [4]; 87.7% in [5]; 71.1% in [6]. In addition, the growth in [7] is 93.8%; in assay [8] it was 70.1%; in [9] it was 99.1%; in assay [10], 88.4%.
On to `C=C(c1ccc(C(=O)O)cn1)c1cc2c(cc1C)C(C)(C)CCC2(C)C`, for which the growth in assay [1] is 85.8%; in assay [2], 93.8%; in assay [3] it was 94%; in assay [4], 99.7%; in assay [5], 75.6%; in [6] it was 71.1%. Besides, the growth is 70.8% in [7], 94.3% in assay [8], 87.3% in assay [9] and 96.8% in assay [10].
With `O=C1NC(=C(Cl)Cl)/C(=N/S(=O)(=O)N2CCCCC2)N1`, the growth was -79% (active) in [1]; -75.8% (active) in [2]; 93.5% in assay [3]; 60.9% in assay [4]; -45.1% (active) in assay [5]; 28.5% in [6]. Besides, the growth in [7] is 82%; in assay [8], 46.6%; in assay [9], -56.6% (active); in [10] it was -32.7% (active).
Take `COCC[C@H]1CCC/C=C/[C@@H]2C[C@H](O)C[C@H]2[C@H](O)/C=C/C(=O)O1`: the growth in [1] is 9.76% (active); in assay [2] it was -13.8% (active); in assay [3] it was 33.9%; in assay [4] it was 30.2%; in [5] it was 15.5%; in assay [6] it was 20.5%. Moreover, the growth in assay [7] was -92% (active); in assay [8], 21.7%; in [9], -62.3% (active); in assay [10] it was 0.149% (active).
For the compound `Cc1ncc(C(=O)Nc2ccc(CN3CCN(C)CC3)c(C(F)(F)F)c2)cc1C#Cc1cnc(N)c2ccncc12`, the growth in [1] is -31.8% (active); in [2], -44.8% (active); in assay [3], -67.7% (active); in assay [4], -45.6% (active); in [5], -92.7% (active); in assay [6] it was -50.6% (active). In addition, the growth in assay [7] is -90.8% (active); in [8] it was -83.8% (active); in assay [9], -93.3% (active); in assay [10], -81.3% (active).
Regarding `CCn1cc(C(=O)NN=C2CCCCCC2)c(=O)c2ccc(C)nc21`, the growth is 86.2% in [1]; 99.7% in assay [2]; 76.2% in [3]; 88.5% in assay [4]; 94.6% in [5]; 82.7% in [6]. Further, the growth was 87.1% in assay [7], 73.2% in assay [8], 95% in assay [9] and 93.8% in assay [10].
In the case of `CCOC(=O)c1c(C)nn(CC(O)c2ccccc2)c1NC(=O)Nc1cccc(F)c1` (stereo not given), the growth in assay [1] is 85.2%; in assay [2] it was 96%; in assay [3], 77.3%; in assay [4], 94.8%; in [5] it was 93.4%; in assay [6] it was 76.8%. The growth in assay [7] is 94.7%; in [8] it was 77.2%; in assay [9], 95%; in assay [10], 104%.
Take `CC(=O)c1c(Nc2ccc(F)c(F)c2F)[nH]c2c(F)cc(F)cc2c1=O`: the growth in [1] is 4.32% (active); in [2] it was 3.62% (active); in [3], -14.8% (active); in assay [4], 22%; in [5], 0.133% (active); in [6] it was 4.75% (active). In addition, the growth in assay [7] was -75.8% (active); in [8], -27.9% (active); in [9], 5.66% (active); in [10], 4.71% (active).
`O=C1NC(=Nc2ccc(O)cc2)S/C1=C\c1cccs1`: the growth in assay [1] was 20.9%; in [2] it was 89.7%; in [3], -12.7% (active); in assay [4], 32.4%; in assay [5], 25.2%; in [6], -1.89% (active). The growth in assay [7] is 47.8%; in assay [8], 46.1%; in assay [9] it was 32.1%; in assay [10], 75.6%.
On to `Oc1c(Cl)cc(Cl)c2ccc(Cn3cc(-c4cccc(C(F)(F)F)c4)nn3)nc12`, for which the growth in [1] is 40.5%; in [2], 89.2%; in assay [3], 70%; in assay [4] it was 95.6%; in assay [5], 93.6%; in assay [6], 83.1%. The growth in [7] was 98.2%; in assay [8] it was 82.1%; in assay [9], 23.7%; in assay [10], 75.9%.

These data come from PubChem BioAssay (NCI).
